# Source: PubChem (University of Kansas High Throughput Screening Laboratory)
# mHTT CaM bind – mHTT-calmodulin interaction abrogation | AlphaScreen His-mHTT/GST-CaM binding, luminescence | inhibition, % at 15 µM | actives 3.6% (n = 190,000) | AID 1671202;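 also: 0% = both proteins with DMSO and 100% = one protein alone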
# Pf apPOL block – Pf-apPOL DNA polymerase inhibition; actives 0.25% (n = 210,000); Recombinant Pf-apPOL, molecular beacon fluorescence, 1.5 h; inhibition, % at 10 µM
# An asterisk follows results filed as active; / = no result given. This is one part of a sample in which hits are shown more often than they occur. Rule as the data show it: active = inhibition above about 50%; inactive = the rest.
SMILES,mHTT CaM bind,Pf apPOL block
N#Cc1cn(CCOc2ccccc2F)c2ccccc12,-65.0,-2.3
COc1ccc(-c2csc(=Nc3ccccc3)n2CCO)cc1F,53.0*,-2.6
CC1C(=O)N(Cc2cn(CCC3OCCO3)nn2)CCS(=O)(=O)N1Cc1ccc(-c2cccc(CO)c2)cc1 (configuration not stated),15.4,-5.4
COc1ccc(-c2nn(Cc3ccccc3F)c(=O)c3nc(C)sc23)cc1OC,64.8*,-8.5
Cc1ccc2nc(NC(=O)CN3C(=O)c4ccccc4C3=O)sc2c1,3.9,1.4
CC[C@H]1C(c2ccccc2)=NN(c2ccccc2)[C@@H]1CO,11.9,-6.4
Cc1ccc(C2CC(c3ccccc3Cl)=NN2C(=O)CN(C)C(=O)C2CC2)cc1 (configuration not stated),88.2*,0.6
COCCCN1CC2=C(C1=O)C(c1ccccc1Cl)NC(=O)N2 (configuration not stated),-10.4,-4.8
C=CCc1cc(/C=C2/C(=O)N(c3ccccc3)N=C2C)cc(OCC)c1O,49.0,7.6
CCc1ccc(NC(=O)N2CCCC2c2cc(C(C)C)on2)cc1 (configuration not stated),-7.1,-0.9
CCOc1cccc(CNS(=O)(=O)c2cc3c(s2)CCN(C(=O)C2CCC2)C3)c1,6.0,-5.2
COc1cccc(-n2ccnc(NC(=O)c3ccc(F)cc3)c2=O)c1,0.9,1.0
O=C1NC(=Nc2ccccc2)S/C1=C/c1cc(Br)cc(Cl)c1O,96.0*,-3.0
CCCCOc1ccc2c(c1)C(=O)c1cc(OCCCC)ccc1-2,7.3,-3.1
CCC(C)NS(=O)(=O)c1cc(-c2nc(C)cs2)n(C)c1C (configuration not stated),2.6,-1.4
O=C(c1ccccc1)C1CN(Cc2ccccc2)CCC1(O)c1ccccc1 (configuration not stated),70.4*,-0.8
O=C(COc1ccccc1-c1ccccc1)c1ccccc1,-131.7,-0.4
CC(=O)n1cc(/C=C2\C(=O)NN(c3ccccc3)C2=O)c(-c2ccc(F)cc2)n1,54.0*,-2.5
CCSc1ccccc1C(=O)Nc1nnc(C2CCCCC2)o1,37.4,-17.7
COc1c(Br)cc(Br)cc1/C=C1/C(=O)N(c2ccccc2)N=C1C,69.0*,-2.6
Clc1ccc(N2COc3cc4c(cc3C2)OCO4)cc1,12.0,-8.0
O=C(O)C1CSC(c2cccc([N+](=O)[O-])c2)N1 (configuration not stated),4.0,1.5
COc1ccc(CN2C(=O)CC(C(=O)O)SC2=Nc2ccc(Cl)cc2)cc1 (configuration not stated),4.0,51.7*
O=C(Nc1nc2c(Cl)cccc2s1)c1cc(=O)c2ccccc2o1,-1.0,50.1*
O=[N+]([O-])c1ccc2nc(Nc3ccc(Cl)c(Cl)c3)c(Nc3ccc(Cl)c(Cl)c3)nc2c1,-3.2,/
SMILES,mHTT CaM bind,Pf apPOL block
COc1ccc(-c2cc(-c3ccccc3)nc(=O)[nH]2)cc1,3.0,-6.2
O=C(c1ccc(F)cc1)N1CCC(Oc2ccccc2)CC1,-5.2,-0.6
COc1ccc2cc3cc(C(=O)N(C)c4cccc(C)c4)oc3nc2c1,4.0,-0.1
CC(Oc1ccccc1F)C(=O)NCCOc1ccc(-c2ccccn2)nn1 (configuration not stated),100.3*,-9.1
COc1cc(C(=O)N2CCC(CC(=O)NCCCN3CCCC3)CC2)cc(OC)c1OC,2.3,-4.2
COCCNC(=O)c1c[nH]c2ccc(S(=O)(=O)N(C)c3c(C)cccc3C)cc2c1=O,10.0,-7.2
CSc1ccc(C=Nc2c(-c3ccco3)nc3ccccn23)cc1,80.0*,-8.8
CCCn1cc2c3c(cccc31)CN(C(=O)c1ccc(OC)cc1)CC2,78.0*,-2.8
CCNC(=O)C1Cc2ccc(OC)cc2N2CCN(c3ccc(OC)cc3)CC12 (configuration not stated),16.6,-3.3
Clc1ccccc1C=Nc1c(-c2ccco2)nc2ccccn12,79.0*,3.0
COc1cc(O)c(C(CCN2CCCC2)c2ccc3c(c2)OCO3)c(OC)c1 (configuration not stated),31.3,-1.7
Nc1c(S(=O)(=O)O)cc(Nc2ccccc2)c2c1C(=O)c1ccccc1C2=O,98.0*,-9.7
COc1ccc2oc(=Nc3ccc(C#N)cc3)c(C(=O)NC(C)=O)cc2c1,4.0,-2.3
Cc1cccc(NCC(O)Cn2c(C)c(C)c3ccccc32)c1C (configuration not stated),93.0*,-6.3
NC(=O)c1cccc(N=Cc2ccc([N+](=O)[O-])cc2)c1,22.0,-0.3
OCCNc1nnnc2c1sc1nc(N3CCOCC3)c3c(c12)CCCC3,42.0,-2.2
Cc1cc(C)n(-c2nn3c(=O)c4ccccc4nc3c3ccccc23)n1,-9.0,11.9
CCOc1cc(/C=C(\C#N)c2[nH]nc(N)c2C#N)ccc1O,72.8*,-5.7
Cn1c(=O)n(Cc2ccccc2Cl)c2ccccc21,3.0,-2.5
CC1(C)Nc2sc3c(c2-c2nnnn21)CCCC3,55.6*,/
Cc1ccc(S(=O)(=O)c2cc3c(=O)n4cc(C)ccc4nc3n(Cc3ccccc3)c2=N)cc1,-1.0,1.9
CCOc1ccccc1NC(=O)CSc1nnc(-c2cccnc2)o1,-3.7,-6.9
COc1cc(OC)c2ccc(=O)oc2c1C(CCN1CCCCC1)c1ccc(N(C)C)cc1 (configuration not stated),42.3,-12.3
CN1CCN(CCCOc2ccc(OCc3ccccc3)cc2)CC1,13.1,-2.3
CC1CCN(CC2CCN(S(=O)(=O)c3ccccc3Cl)CC2)CC1,-3.8,2.5
SMILES,mHTT CaM bind,Pf apPOL block
COc1cc(/C=C2\C(=O)ON=C2C)cc(Cl)c1OCc1cccc(F)c1,86.0*,0.0
C=CCOc1ccc(C2C3=C(CC(C)(C)CC3=O)N(CC(=O)O)C3=C2C(=O)CC(C)(C)C3)cc1,22.9,-6.2
CN(C)S(=O)(=O)Oc1ccc(-c2noc(-c3ccc(Oc4cc(Cl)cc(Cl)c4)o3)n2)cc1,/,58.6*
CCc1ccc(C(C)NC(=O)c2ccccn2)cc1 (configuration not stated),-0.8,-11.4
CC1(C)CC(=O)C2=C(C1)NC1=C(C(=O)c3ccccc31)C2c1cccs1 (configuration not stated),47.0,0.5
Cc1ccc(S(=O)(=O)c2nc(-c3ccccc3)oc2N(C)C)cc1,-4.0,0.7
Cc1cccc(/C=C2\N=C(c3ccc(I)cc3)OC2=O)c1,8.0,3.1
CC1(C)CC(=O)C2=C(C1)NC1=C(C(=O)c3ccccc31)C2c1ccc(F)cc1 (configuration not stated),62.0*,-6.3
